From PubChem
Shown are actives, neighbours in structure and some others; about 5.7% of the full set was active somewhere.
HT1080-NT tox – kills 2HG-producing HT-1080-NT fibrosarcoma cells; AID 686970; Potency, µM (series often up to 46.1 µM), for the others: at the highest dose activity, negative = less viability, most hits filed as cytotoxic; HT-1080-NT fibrosarcoma viability, CellTiter-Glo ATP luminescence, 48 h; 360,000 compounds, 1.6% hits;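 also: NT is the 2HG producing partner of a matched IDH1 knockdown line; 0% = DMSO-treated cells and -100% = media-only wells without cells; nearly all actives have a fitted effect of over 55% in size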
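Luminescent CellTiter-Glo readout after 48 hours of compound exposure at 37 degrees C defined viability of HT-1080-NT cells. Activity was normalized to DMSO wells and cell-free media wells; concentration-response curves were fitted and assigned curve classes.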
HT1080 IDH1KD tx – toxicity to HT-1080 IDH1 knockdown cells (counter line). HT-1080 IDH1 knockdown viability, ATP luminescence, 48 h. 360,000 compounds, 2% hits. AID 686971. Potency, µM (titrated, usually from 46.1 µM), without a hit: at the top dose activity, negative = toxicity, actives largely listed as cytotoxic;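 also: 0% = DMSO wells and -100% = cell-free medium wells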
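IDH1KD HT-1080 cells, 750/well, RPMI + 5% FBS; compound pinned after 2 h settling; 48 h, 37 °C; CellTiter-Glo luminescence; % activity normalised to DMSO and no-cell wells; curves fitted, classed by r2 and efficacy.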
KB-V1 MDR tox – KB-V1 MDR subline cytotoxicity; KB-V1 MDR cells viability, CellTiter-Glo, 72 h; Potency, µM (titrated, usually from 46.1 µM), most hits filed as cytotoxic; 400,000 compounds, 3.4% hits; also: nearly all actives have a fitted effect of over 60% in size
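Readout: CellTiter-Glo luminescence, 10 min after addition. Cells: KB-V1 MDR subline, 72 h at 37 degrees C with compound. Analysis: corrected, normalized data fitted to concentration-effect curves.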
KB-3-1 cytotox – KB-3-1 parental cell cytotoxicity; KB-3-1 viability, CellTiter-Glo ATP luminescence, 72 h; Potency, µM (highest dose often 46.1 µM), usual class: cytotoxic; 400,000 compounds, 1.4% hits; AID 1347075; also: nearly all actives have a fitted effect of over 60% in size
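Luminescent ATP read-out (CellTiter-Glo) measures survival of drug-naive KB-3-1 cells after 72 h compound exposure at 37 °C. Titration series was screened from lowest to highest concentration, with DMSO vehicle plates as background controls.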
Active calls of the source: *; i = inactive; ? = inconclusive; · = not tested or not shown. Calls follow the shape of the dose curve; as a rule, active = well fitted curve in the direction sought with a large enough effect; inconclusive = small, poorly fitted or top-dose-only effect, or another doubt; inactive = no such curve, though single readings can be large; an effect the other way counts as inactive or inconclusive. Unless noted, % is scaled to controls: 0 for no effect and ±100 for the full control effect; potency is read from the fitted curve at half-maximal effect.

SMILES | HT1080-NT tox | HT1080 IDH1KD tx | KB-V1 MDR tox | KB-3-1 cytotox
Cc1cc2nc(-c3ccc(OCc4ccccc4C)cc3)cc(C(F)(F)F)n2n1 | · | · | i | i
O=C(CN(C1CC1)S(=O)(=O)c1ccc(S(=O)(=O)NC2CCCCC2)cc1)Nc1ccccc1 | ? | -37% | i | ?
CCc1cc2c(=O)[nH]c(-c3ccccn3)nc2s1 | -20% | ? | ? | 12µM*
O=C(CSCc1ccc(F)cc1)N1CCN(c2ccccc2)CC1 | 4% | -9% | ? | i
CC(=O)c1ccc(NC(=O)C(C)NCc2ccccc2Cl)cc1 (configuration not stated) | 20% | ? | i | i
COc1ccc(Cn2ccc3nc(C)c(C(=O)N4CCN(c5cccc(OC)c5)CC4)cc3c2=O)cc1 | · | · | i | i
CCN(Cc1cccs1)c1ncnc2ccc(-c3ccc4c(c3)OCO4)cc12 | · | · | i | i
CC(=O)N1CCc2cc(S(=O)(=O)NC(Cc3ccccc3)C(=O)NCc3ccccc3)ccc21 (configuration not stated) | · | · | i | i
Cc1cc(NCCCn2ccnc2)n2nc(C)c(-c3ccccc3)c2n1 | ? | ? | ? | i
CCN(CC)c1ccc(/C=C/c2nccc3ccccc23)cc1 | · | · | i | i
COc1cc(/C=N/NC(=O)c2ccc(-c3ccccc3)cc2)cc(OC)c1OC | 0% | -10% | i | i
O=C1CC(/C=C/c2ccccn2)=Nc2ccccc2N1 | -1% | 2% | ? | 18µM*
CCOc1ccccc1N1CC(c2nc3ccccc3n2CCOc2ccc(OC)cc2)CC1=O (configuration not stated) | · | · | 5.8µM* | i
Cc1ccccc1OC(=O)CSc1nnc(-c2ccc(F)cc2)o1 | · | · | i | i
CCOc1ccccc1NC(=S)Nc1ncccc1C | ? | ? | 21µM* | 18µM*
COc1ccc(N(Cc2cc(=O)[nH]c3ccccc23)C(=O)CCl)cc1 | 3.3µM* | 23µM* | ? | ?
C=C1C(=O)O[C@@H]2[C@H]3O[C@]3(C)CC/C=C(\C)CC[C@@H]12 | 9.2µM* | 18µM* | i | i
CC1CC(C)(C)NC(=S)N1CCCC(=O)Nc1ccc(Br)cc1 (configuration not stated) | -5% | ? | 23µM* | i
CC1(C(=O)NCc2ccco2)Cc2c(-c3ccc(C(N)=O)cc3)ccnc2O1 (configuration not stated) | 3.3µM* | 2.9µM* | i | 18µM*
Cc1c(P(=S)(c2ccccc2)c2ccccc2)[n+]2ccccc2n1CCc1ccccc1 | · | · | i | 13µM*
COc1ccc(Cc2c(-c3ccco3)nc3ccc(Cl)cn23)c(C)c1 | -24% | ? | i | i
COc1ccc(CNC(=O)C(=O)NCC(c2ccco2)S(=O)(=O)c2ccc(Cl)cc2)cc1 (configuration not stated) | · | · | i | i
COc1ccc(-c2nc(C(=O)Nc3cccc(C(C)=O)c3)nn2-c2ccccc2Cl)cc1 | · | · | i | i
CC1CC(C)(C)NC(=S)N1CCC(=O)N1c2ccccc2CC1C (configuration not stated) | 5% | 9% | i | i
Cc1cccc2sc(NC(=O)CCNS(=O)(=O)c3cccc4nonc34)nc12 | -14% | -25% | 23µM* | ?
